# Assay results reported in PubChem BioAssay (Tox21).
# Several values for one entry are separate records, joined by “and”; a condition that tells them apart may be missing. Equal values may be shown once. Activity calls are given as the source filed them. Where a call stands in place of a potency, no number is given. Calls follow the shape of the dose curve; as a rule, active = well fitted curve in the direction sought with a large enough effect in the repeat runs; inconclusive = weak or mixed curves; inactive = flat fitted curve, though single readings scatter.
# Test: qHTS assay to test for compound auto fluorescence at 590 nm (red) in HepG2 cell free culture (AID 720684)
# Conditions: cell-free medium autofluorescence, red 540/590 nm; series mostly up to 91.3 µM
# Method in brief: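 Red fluorescence (540 nm excitation, 590 nm emission) was measured after compound transfer into cell-free MEM supplemented with 10% FBS. Values are equivalencies against Rose Bengal sodium.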
# Tags tell the direction and shape of the fitted curve or compound fluorescence and quenching.
row,SMILES,outcome
1,CCCCOCCOC(=O)c1ccccc1C(=O)OCCOCCCC,inactive
2,O=C(O)CP(=O)(O)O,inactive
3,O=C(Nc1ccccc1SSc1ccccc1NC(=O)c1ccccc1)c1ccccc1,inactive
4,CC(N)=O,inactive
5,NC12CC3CC(CC(C3)C1)C2,inactive
6,Cc1cccc(O)c1C,inactive
7,[Cl][In]([Cl])[Cl],inactive
8,BrC1CCC(Br)C(Br)CCC(Br)C(Br)CCC1Br (stereo unspecified),inactive
9,Nc1nc(=S)c2[nH]cnc2[nH]1,inactive
10,O=C(Oc1ccccc1)c1ccccc1O,inactive
11,CC(C)CCOCc1ccccc1,inactive
12,Cc1ccc(-c2cc(C(F)(F)F)nn2-c2ccc(S(N)(=O)=O)cc2)cc1,inactive
13,CN(C)c1ccc(C(=C2C=CC(=[N+](C)C)C=C2)c2ccccc2)cc1,inactive
14,CCCCC/C=C/CC1CC(=O)OC1=O (stereo unspecified),inactive
15,C=CC(=O)OCCCCCCOC(=O)C=C,inactive
16,Cc1occc(=O)c1OC(=O)C(C)C,inactive
17,Nc1ccc(O)cc1,inactive
18,O=C1OC2(c3ccc(O)cc3Oc3cc(O)ccc32)c2ccccc21,inactive
19,CCC(C)(Oc1ccc(C2(c3ccc(OC(C)(CC)C(=O)O)cc3)CCCCC2)cc1)C(=O)O (stereo unspecified),inactive

row,SMILES,outcome
1,O=Cc1ccc(Cl)cc1,inactive
2,Cc1ccnc2c1NC(=O)c1cccnc1N2C1CC1,inactive
3,CC(=O)OCC1=C(C(=O)O)N2C(=O)[C@@H](NC(=O)Cc3cccs3)[C@H]2SC1,inactive
4,O=Nc1ccc(Nc2ccccc2)cc1,inactive
5,CC1=C(C=O)C(C)(C)CC=C1,inactive
6,CC[C@H]1CN2CCc3cc(OC)c(OC)cc3[C@@H]2C[C@@H]1C[C@H]1NCCc2cc(OC)c(OC)cc21,inactive
7,CC(C)(C)c1cc(C(C)(C)C)c(O)c(C(C)(C)C)c1,inactive
8,Nc1cc(S(=O)(=O)O)cc2cc(S(=O)(=O)O)cc(O)c12,inactive
9,CC(C)(C)c1ccccc1,inactive
10,O=C(O)CCc1ccccc1,inactive
11,CCC[C@H](N[C@@H](C)C(=O)N1[C@H](C(=O)O)C[C@@H]2CCCC[C@@H]21)C(=O)OCC,inactive
12,CN(C)c1ccc2nc3ccc(=[N+](C)C)cc-3sc2c1,inactive
13,CCCCC(CC)COC(=O)CC(C(=O)OCC(CC)CCCC)S(=O)(=O)O (stereo unspecified),inactive
14,Nc1nc2ccccc2[nH]1,inactive
15,Cc1ccc(S(=O)(=O)Oc2ccc(N=Nc3ccc(-c4ccc(N=Nc5c(O)ccc6cc(S(=O)(=O)O)cc(S(=O)(=O)O)c56)c(C)c4)cc3C)cc2)cc1,inactive
16,CC[C@@H](N)CO,inactive
17,Cc1cc(C(C)(C)C)c(O)c(C(C)(C)C)c1,inactive
18,CCN(CC)C(=O)Nc1ccc(OCC(O)CNC(C)(C)C)c(C(C)=O)c1 (stereo unspecified),inactive

# Test: qHTS assay to test for compound auto fluorescence at 460 nm (blue) in HepG2 cell free culture (AID 720685)
# Conditions: Cell-free culture medium, blue autofluorescence 405/460 nm; series mostly up to 91.3 µM
# Method in brief: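 Compound (23 nL) or DMSO pinned into cell-free MEM with 10% FBS; blue fluorescence read at 405/460 nm excitation/emission, expressed as auto-fluorescence equivalency to triamterene.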
row,SMILES,Potency
1,O=C(O)CP(=O)(O)O,inactive
2,O=C(Nc1ccccc1SSc1ccccc1NC(=O)c1ccccc1)c1ccccc1,inactive
3,CC(N)=O,inactive
4,Cc1cccc(O)c1C,inactive
5,[Cl][In]([Cl])[Cl],inactive
6,Nc1nc(=S)c2[nH]cnc2[nH]1,inactive
7,O=C(Oc1ccccc1)c1ccccc1O,inactive
8,Cc1ccc(-c2cc(C(F)(F)F)nn2-c2ccc(S(N)(=O)=O)cc2)cc1,inactive
9,CCCCC/C=C/CC1CC(=O)OC1=O (stereo unspecified),inactive
10,C=CC(=O)OCCCCCCOC(=O)C=C,inactive
11,Cc1occc(=O)c1OC(=O)C(C)C,inactive
12,Cc1ccnc2c1NC(=O)c1cccnc1N2C1CC1,inactive
13,O=Nc1ccc(Nc2ccccc2)cc1,inactive
14,CC1=C(C=O)C(C)(C)CC=C1,inactive
15,CC[C@H]1CN2CCc3cc(OC)c(OC)cc3[C@@H]2C[C@@H]1C[C@H]1NCCc2cc(OC)c(OC)cc21,inactive
16,CC(C)(C)c1cc(C(C)(C)C)c(O)c(C(C)(C)C)c1,inactive
17,CC(C)(C)c1ccccc1,inactive
18,O=C(O)CCc1ccccc1,inactive
19,CCCCC(CC)COC(=O)CC(C(=O)OCC(CC)CCCC)S(=O)(=O)O (stereo unspecified),inactive
20,Nc1nc2ccccc2[nH]1,inactive
21,Cc1ccc(S(=O)(=O)Oc2ccc(N=Nc3ccc(-c4ccc(N=Nc5c(O)ccc6cc(S(=O)(=O)O)cc(S(=O)(=O)O)c56)c(C)c4)cc3C)cc2)cc1,inactive
22,CC[C@@H](N)CO,inactive

# Test: qHTS assay to test for compound auto fluorescence at 535 nm (green) in HepG2 cell free culture (AID 720686); also: potency is read from the fitted curve at half-maximal effect
# Conditions: Cell-free medium, green autofluorescence 485/535 nm; series mostly up to 91.3 µM
row,SMILES,Potency
1,CCCCOCCOC(=O)c1ccccc1C(=O)OCCOCCCC,inactive
2,O=C(O)CP(=O)(O)O,inactive
3,O=C(Nc1ccccc1SSc1ccccc1NC(=O)c1ccccc1)c1ccccc1,inactive
4,CC(N)=O,inactive
5,NC12CC3CC(CC(C3)C1)C2,inactive
6,Cc1cccc(O)c1C,inactive
7,[Cl][In]([Cl])[Cl],inactive
8,BrC1CCC(Br)C(Br)CCC(Br)C(Br)CCC1Br (stereo unspecified),inactive
9,Nc1nc(=S)c2[nH]cnc2[nH]1,inactive
10,O=C(Oc1ccccc1)c1ccccc1O,inactive
11,CC(C)CCOCc1ccccc1,inactive
12,Cc1ccc(-c2cc(C(F)(F)F)nn2-c2ccc(S(N)(=O)=O)cc2)cc1,inactive
13,CN(C)c1ccc(C(=C2C=CC(=[N+](C)C)C=C2)c2ccccc2)cc1,inactive
14,CCCCC/C=C/CC1CC(=O)OC1=O (stereo unspecified),inactive
15,C=CC(=O)OCCCCCCOC(=O)C=C,inactive
16,Cc1occc(=O)c1OC(=O)C(C)C,inactive
17,Nc1ccc(O)cc1,inactive
18,O=C1OC2(c3ccc(O)cc3Oc3cc(O)ccc32)c2ccccc21,3.16 µM [fluorescent] (active) and 2.82 µM [fluorescent] (active) and 3.55 µM [fluorescent] (active)
19,CCC(C)(Oc1ccc(C2(c3ccc(OC(C)(CC)C(=O)O)cc3)CCCCC2)cc1)C(=O)O (stereo unspecified),inactive

row,SMILES,Potency
1,O=Cc1ccc(Cl)cc1,inactive
2,Cc1ccnc2c1NC(=O)c1cccnc1N2C1CC1,inactive
3,CC(=O)OCC1=C(C(=O)O)N2C(=O)[C@@H](NC(=O)Cc3cccs3)[C@H]2SC1,inactive
4,O=Nc1ccc(Nc2ccccc2)cc1,inactive
5,CC1=C(C=O)C(C)(C)CC=C1,inactive
6,CC[C@H]1CN2CCc3cc(OC)c(OC)cc3[C@@H]2C[C@@H]1C[C@H]1NCCc2cc(OC)c(OC)cc21,inactive
7,CC(C)(C)c1cc(C(C)(C)C)c(O)c(C(C)(C)C)c1,inactive
8,Nc1cc(S(=O)(=O)O)cc2cc(S(=O)(=O)O)cc(O)c12,inactive
9,CC(C)(C)c1ccccc1,inactive
10,O=C(O)CCc1ccccc1,inactive
11,CCC[C@H](N[C@@H](C)C(=O)N1[C@H](C(=O)O)C[C@@H]2CCCC[C@@H]21)C(=O)OCC,inactive
12,CN(C)c1ccc2nc3ccc(=[N+](C)C)cc-3sc2c1,inactive
13,CCCCC(CC)COC(=O)CC(C(=O)OCC(CC)CCCC)S(=O)(=O)O (stereo unspecified),inactive
14,Nc1nc2ccccc2[nH]1,inactive
15,Cc1ccc(S(=O)(=O)Oc2ccc(N=Nc3ccc(-c4ccc(N=Nc5c(O)ccc6cc(S(=O)(=O)O)cc(S(=O)(=O)O)c56)c(C)c4)cc3C)cc2)cc1,inactive
16,CC[C@@H](N)CO,inactive
17,Cc1cc(C(C)(C)C)c(O)c(C(C)(C)C)c1,inactive
18,CCN(CC)C(=O)Nc1ccc(OCC(O)CNC(C)(C)C)c(C(C)=O)c1 (stereo unspecified),inactive
